Measurements reported in PubChem BioAssay.
For part of these data: Potency and affinity values are given separately. Activity calls are given as the source filed them.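 Rule for the calls, unless noted: active = fitted half-maximal concentration within the tested dose range, moderate curve steepness, a statistically real signal drop, and little compound fluorescence or tag-binding interference; inactive = the rest.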

Experiments:
[1] = biological target: Cell division control protein 42 homolog (Homo sapiens) (UniProt P60953); experiment: activated mutant Cdc42 GTP-binding inhibitors, dose response, biochemical, multiplex bead flow cytometry, Bodipy-FL-GTP (AID 1333)
Cell division control protein 42 homolog (Homo sapiens), sequence (P60953 whole entry, looked up): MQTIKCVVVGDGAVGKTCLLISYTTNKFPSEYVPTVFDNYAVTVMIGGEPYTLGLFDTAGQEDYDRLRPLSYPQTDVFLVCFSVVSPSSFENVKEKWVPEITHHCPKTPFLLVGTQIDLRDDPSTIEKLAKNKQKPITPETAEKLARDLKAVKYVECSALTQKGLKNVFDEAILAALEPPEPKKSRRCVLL

[2] = biological target: Cell division control protein 42 homolog (Homo sapiens) (UniProt P60953); experiment: wildtype Cdc42 GTP-binding inhibitors, dose response, biochemical, multiplex bead flow cytometry, Bodipy-FL-GTP (AID 1334;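 active = fitted half-maximal concentration within the tested range, moderate curve steepness, significant signal drop, and little compound fluorescence or bead-linkage interference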); details: bead-based flow cytometry, Bodipy-FL-GTP binding to GST-Cdc42; at 100 µM (top of the series) unless noted
[3] = biological target: GTPase HRas (Homo sapiens) (UniProt P01112); experiment: inhibitors of GTP binding to wildtype Ras, dose response, biochemical, multiplex bead flow cytometry (AID 1335;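 active = fitted half-maximal concentration within 10 nM to 100 µM, steepness 0.5 to 2, significant signal drop, low assay interference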); details: bead-based flow cytometry, Bodipy-GTP binding to GST-Ras; at 100 µM (top of the series) unless noted
GTPase HRas (Homo sapiens), sequence (P01112 whole entry, looked up): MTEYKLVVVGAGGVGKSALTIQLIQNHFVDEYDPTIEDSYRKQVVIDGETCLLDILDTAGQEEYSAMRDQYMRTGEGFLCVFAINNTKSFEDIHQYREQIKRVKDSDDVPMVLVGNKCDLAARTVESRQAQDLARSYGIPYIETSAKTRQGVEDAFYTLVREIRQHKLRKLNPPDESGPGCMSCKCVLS

[4] = system: Ras-related protein Rab-7a (dog), GTP binding; experiment: Rab7 GTP binding inhibitors, potency, dose response, biochemical, wildtype, multiplex bead flow cytometry (AID 1336; call rule not given here)
[5] = biological target: Ras-related C3 botulinum toxin substrate 1 (Homo sapiens) (UniProt P63000); experiment: wildtype Rac1 GTP binding inhibitors, dose response, biochemical, multiplex bead flow cytometry (AID 1340;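 active = dose curve with midpoint inside tested range, moderate steepness, plateau gap beyond fit error, low compound glow and bead-link interference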); details: GST-Rac1 beads, Bodipy-FL-GTP binding; at 100 µM (top of the series) unless noted
[6] = biological target: GTPase HRas (Homo sapiens) (UniProt P01112); experiment: activated Ras mutant GTP binding inhibitors, dose response, biochemical, multiplex bead flow cytometry (AID 1341;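 active = dose-response curve with midpoint inside the tested range, moderate steepness, significant amplitude and little compound fluorescence or bead-attachment interference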;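 note: GST-tagged constitutively activated Ras mutant immobilized on beads and multiplexed with other GTPases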)

SMILES | outcome [1] | fluorescence, percent of control (lower = inhibition) [2] [%] | GTP binding, percent of control [3] [%] | outcome [4] | GTP binding signal, raw median fluorescence (lower = inhibition) (MCF (arbitrary fluorescence units)) [5] | outcome [6]
Cc1ccc(CNCc2c(C)[nH]c(C)c2C(=O)O)cc1 | inactive | 64.4 | 88.9 | inactive | 34.6 | inactive
CCCn1cc(CN2CCCC(CNC(=O)c3ccc(F)cc3)C2)c(C)n1 (stereo not given) | inactive | 37.6 | 85.7 | inactive | 247 | inactive
COc1ccc(S(=O)(=O)N2CCN(CC(=O)Nc3cc(C(F)(F)F)ccc3Cl)CC2)cc1 | inactive | 84.2 | 153 | inactive | 182 | inactive
O=C(CCN1CCCC1Cc1ccccc1)c1ccc2c(c1)OCCO2 (stereo not given) | inactive | 31.5 | 82.4 | inactive | 236 | inactive
COc1ccc(C(=O)N/C(=C\c2cccc([N+](=O)[O-])c2)C(=O)Nc2cccc(C(=O)O)c2)cc1 | inactive | 35.1 | 78.2 | inactive | 162 | inactive
Cc1cc(-c2n[nH]c(=S)n2/N=C/C(Cl)=C/c2ccccc2)n[nH]1 | inactive | 33.9 | 78.7 | inactive | 229 | inactive
COc1ccc(OCc2ccccc2Br)c(C(=O)O)c1 | inactive | 53 | 217 | inactive | 49.3 | inactive
COc1cccc2c(SCC(=O)N/N=C/c3ccc(O)cc3O)cc(C)nc12 | inactive | 29.6 | 62.9 | inactive | 110 | inactive
COc1ccccc1OCCn1cc(C(=O)O)c2ccc(Cl)cc21 | inactive | 57 | 201 | inactive | 61.4 | inactive
COc1ccc(CC(C)N2CCN(Cc3ccccc3)CC2)c(OC)c1 (stereo not given) | inactive | 38.1 | 85.3 | inactive | 272 | inactive
Cc1c(Cl)cccc1NS(=O)(=O)c1ccc2c(c1)C1C=CCC1C(c1ccc(C(=O)O)cc1)N2 (stereo not given) | inactive | 22.3 | 72.9 | inactive | 222 | inactive
COc1cccc(CNCc2ccc(C(=O)O)s2)c1 | inactive | 61.9 | 84.8 | inactive | 32.9 | inactive
Cc1cc(Cl)ccc1OCC(=O)OCC(=O)Nc1ccc(F)c([N+](=O)[O-])c1 | inactive | 53 | 70.9 | inactive | 0 | inactive
O=S(=O)(Cc1ccccc1)c1ccccc1-c1nnc(-c2ccccc2)o1 | inactive | 89.9 | 166 | inactive | 188 | inactive
Cc1nc2nc(SCC(=O)O)nn2c(C)c1Cc1ccccc1Cl | inactive | 29.1 | 84 | inactive | 228 | inactive
Nc1c(S(=O)(=O)c2cccc(Cl)c2)c2nc3ccccc3nc2n1/N=C/c1ccc(O)c(O)c1 | inactive | 54.4 | 91.7 | inactive | 99.4 | inactive
Cc1ccc(O)c(N=Cc2cc(Cc3ccccc3)cc([N+](=O)[O-])c2O)c1 | inactive | 30.7 | 72.6 | inactive | 111 | inactive
O=C(NC1CCCCC1)c1noc2c1CCCCC2 | inactive | 34.3 | 80.9 | inactive | 252 | inactive
NC(=O)c1cc2ccccc2o/c1=N/NC(=O)c1cccs1 | inactive | 33.4 | 69.6 | inactive | 167 | inactive
O=C(O)c1ccc(CSCc2cccc(Cl)c2)o1 | inactive | 57.3 | 81.4 | inactive | 30.1 | inactive

SMILES | outcome [1] | fluorescence, percent of control (lower = inhibition) [2] [%] | GTP binding, percent of control [3] [%] | outcome [4] | GTP binding signal, raw median fluorescence (lower = inhibition) (MCF (arbitrary fluorescence units)) [5] | outcome [6]
CCOC(=O)C1(Cc2ccccc2)CCCN(CCO)C1 (stereo not given) | inactive | 37.6 | 80.3 | inactive | 246 | inactive
CC(=O)Nc1ccc(N2C(=O)c3ccc(C(=O)Nc4nnc(SCc5ccc(F)cc5)s4)cc3C2=O)cc1 | inactive | 43.1 | 92.1 | inactive | 253 | inactive
Cc1cc(C(F)F)n2nc(C(=O)Nc3ccc(S(=O)(=O)NC45CC6CC(CC(C6)C4)C5)cc3)nc2n1 | inactive | 35 | 82.9 | inactive | 254 | inactive
O=C(O)c1cc([N+](=O)[O-])ccc1NCc1ccccc1Cl | inactive | 96.9 | 112 | inactive | 84.1 | inactive
O=C(NCc1cccnc1)c1cccn2c(=O)c3sccc3nc12 | inactive | 32.5 | 74.9 | inactive | 162 | inactive
Cc1ccc(C(=O)c2ccccc2C(=O)O)cc1 | inactive | 67.4 | 89.9 | inactive | 38.5 | inactive
CCN(CC)c1ccc(/C=C/C(=O)c2ccc(Br)cc2)cc1 | inactive | 312 | 319 | inactive | 0 | inactive
COCCNC(=S)Nc1cc(OC)c(OC)cc1C#N | inactive | 40.8 | 74.7 | inactive | 144 | inactive
NC(=O)NOCc1ncc(C(F)(F)F)cc1Cl | inactive | 36.2 | 81.2 | inactive | 274 | inactive
COc1ccc(-c2nn3c(-c4ccccn4)nnc3s2)cc1OC | inactive | 43 | 52.9 | inactive | 137 | inactive
COc1cccc(OCc2ccccc2Br)c1C(=O)O | inactive | 51.9 | 206 | inactive | 46.4 | inactive
Cc1ccc(Sc2c(C)nn(C(=O)C3CC3)c2C)cc1 | inactive | 28.8 | 78.5 | inactive | 236 | inactive
CC1=NC(=O)C(N=Nc2ccccc2C(=O)O)N1c1ccccc1 (stereo not given) | inactive | 28.8 | 69.9 | inactive | 180 | inactive
COc1cc([N+](=O)[O-])ccc1N=Nc1c(N)[nH]n(-c2ccccc2)c1=O | inactive | 30.5 | 74.5 | inactive | 188 | inactive
CN(Cc1ccccc1)c1ccc([N+](=O)[O-])cc1C(=O)O | inactive | 41 | 87.3 | inactive | 276 | inactive
Cc1ccccc1OCCn1cc(C(=O)O)c2c(C)cccc21 | inactive | 53 | 176 | inactive | 55.6 | inactive
O=C(O)c1c(C(F)(F)F)ccnc1SCc1ccccc1 | inactive | 62 | 228 | inactive | 55.9 | inactive
O=C(CSc1ccc2nnc(-c3cccc(F)c3)n2n1)N1CCCc2ccccc21 | inactive | 37.7 | 83 | inactive | 209 | inactive
O=C(c1n[nH]c(=O)c2ccccc12)N1CCN(C2c3ccccc3-c3ccccc32)CC1 | inactive | 87 | 156 | inactive | 175 | inactive
O=C(Cn1cnc2cc([N+](=O)[O-])ccc2c1=O)NCCc1ccc(Cl)cc1 | inactive | 36.8 | 85.2 | inactive | 244 | inactive

SMILES | outcome [1] | fluorescence, percent of control (lower = inhibition) [2] [%] | GTP binding, percent of control [3] [%] | outcome [4] | GTP binding signal, raw median fluorescence (lower = inhibition) (MCF (arbitrary fluorescence units)) [5] | outcome [6]
Cc1cc(C)n2ncc(C(=O)O)c2n1 | inactive | 35.6 | 84 | inactive | 266 | inactive
O=C(Nc1ccccc1C(=O)N1CCOCC1)C1CCC(=O)N1C1CCCC1 (stereo not given) | inactive | 51.3 | 62.7 | inactive | 210 | inactive
COc1cc2ccccc2cc1C(=O)NC(=S)Nc1cccc(C(=O)O)c1 | inactive | 33.8 | 83.3 | inactive | 174 | inactive
NC1=NC(=O)/C(=C\c2ccc(O)c([N+](=O)[O-])c2)S1 | inactive | 26.8 | 58.3 | inactive | 116 | inactive
CC(=O)NC1CC2CCCC(C1)N2C(=O)Nc1ccccc1 (stereo not given) | inactive | 88.1 | 152 | inactive | 217 | inactive
Cc1sc2nc3c4ccccc4c(NCc4ccco4)nn3c(=O)c2c1C | inactive | 94 | 104 | inactive | 123 | inactive
Cc1c(Cl)c([N+](=O)[O-])nn1Cc1ccc(C(=O)N/N=C\c2ccccn2)o1 | inactive | 38.5 | 53 | inactive | 95.4 | inactive
COc1cc(/C=N\NC(=O)c2ccc(Cn3nc([N+](=O)[O-])c(Cl)c3C)o2)ccc1O | inactive | 29.9 | 82 | inactive | 107 | inactive
N#C/C(=C\c1ccccc1)c1nc2ncccc2[nH]1 | inactive | 36.8 | 82.5 | inactive | 276 | inactive
COc1ccc(C(CC(=O)O)NC(=O)c2cc3cc(Br)ccc3oc2=O)cc1OC (stereo not given) | inactive | 31 | 78.7 | inactive | 213 | inactive
CCn1cc(C(=O)O)c(=O)c2cc(F)c(N/N=C/c3ccccc3)cc21 | inactive | 45.9 | 58.9 | inactive | 144 | inactive
O=C(O)/C=C/c1cn(Cc2ccccc2)nc1-c1ccccc1 | inactive | 101 | 72.4 | inactive | 175 | inactive
COc1cccc(C2CC(c3ccccc3)Nc3ncnn32)c1 (stereo not given) | inactive | 38.6 | 80.1 | inactive | 242 | inactive
Cc1ccc(NCC(=O)c2ccccc2)cc1Cl | inactive | 36.3 | 80.6 | inactive | 256 | inactive
Cc1ccc(/C=C2\SC(=S)N(C(Cc3ccccc3)C(=O)O)C2=O)cc1 (stereo not given) | inactive | 28.1 | 81.2 | inactive | 212 | inactive
Cn1nc(C(F)(F)F)c(/C=N/OC(=O)c2ccccc2)c1SCc1ccc(Cl)cc1 | inactive | 98.8 | 181 | inactive | 175 | inactive
Cn1nc(C(=O)Nc2cccnc2)c2ccccc2c1=O | inactive | 49 | 111 | inactive | 135 | inactive
CCN(CC)c1ccc2c(c1)oc(=O)c1c(Cl)cc(=O)oc12 | inactive | 29 | 72.6 | inactive | 226 | inactive
O=C(CCc1nc2ccccc2[nH]c1=O)OCC(=O)N1CCc2ccccc21 | inactive | 36.8 | 82.6 | inactive | 280 | inactive
O=C(C#Cc1ccccc1F)c1ccc([N+](=O)[O-])cc1 | inactive | 49.8 | 179 | inactive | 104 | inactive
